Active and inactive are the calls of the source.
Assays:
[1] = tested on: Plasmodium falciparum Sir2 (PF13_0152, Sir2A); assay: Plasmodium falciparum Sir2A binding compounds – biochemical, small-molecule microarray, 635 nm fluorescence, primary screen (AID 1098); details: fluorescence 635 nm, higher = more signal;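 also: score merges spot fluorescence intensity with its signal-to-noise ratio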
[2] = probe aDKK1 binding to arrayed compounds – biochemical, biotinylated probe, 635/667 nm fluorescence, primary screen (AID 1099); details: small-molecule microarray, higher = more signal;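 also: score merges 667nm spot fluorescence with signal to noise across triplicate slides; reference of the scale not given here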
[3] = probe aCHRDL2 binding to arrayed compounds – biochemical, biotinylated probe, 635/667 nm fluorescence, primary screen (AID 1100); details: small-molecule microarray, higher = more signal
[4] = change in splice reporter luminescence, either direction, cell-based, HEK293, spliceosome inhibition project, primary screen (AID 1101); details: HEK293 splicing luciferase reporter, 24 h, higher = more signal, called active from +8 up or from −8 down;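 also: HEK293 cells carrying a splicing-competent luciferase reporter gene; test concentration not given here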
[5] = target: Fibroblast growth factor 10 (Homo sapiens) (UniProt O15520); assay: compounds binding fibroblast growth factor 10 – biochemical, small-molecule microarray, 635 nm fluorescence, primary screen (AID 1102); details: FGF10 binding, fluorescence 635 nm, higher = more signal
[6] = tested on: glycogen synthase kinase-3 (GSK3A per assay name; protocol says GSK3B); assay: compounds binding glycogen synthase kinase-3 – biochemical, small-molecule microarray, 635 nm fluorescence, GSK3A, primary screen (AID 1103); details: fluorescence 635 nm, higher = more signal; also: the record names both GSK3A and GSK3B
[7] = target: Epidermal growth factor receptor (Homo sapiens) (UniProt P00533); assay: compounds binding epidermal growth factor receptor – biochemical, small-molecule microarray, 635 nm fluorescence, primary screen (AID 1104); details: EGFR binding, higher = more signal;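 also: score merges 667 nm emission intensity with spot signal to noise over triplicate slides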
[8] = target: Follistatin-related protein 3 (Homo sapiens) (UniProt O95633); assay: compounds binding follistatin-related protein 3 – biochemical, small-molecule microarray, 635 nm fluorescence, primary screen (AID 1105); details: FSTL3 binding, higher = more signal;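 also: score merges emission near 667 nm and signal to noise per printed spot across three slides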
[9] = target: Dickkopf-related protein 1 (Homo sapiens) (UniProt O94907); assay: small molecules binding DKK1 protein – biochemical, small-molecule microarray, 635 nm fluorescence scan, primary screen (AID 1106); details: higher = more signal;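 also: score merges emission near 667 nm with signal to noise over three replicate slides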
[10] = tested on: Inhibin beta A chain (activin A); assay: small molecules binding activin A – biochemical, small-molecule microarray, 635 nm fluorescence scan, primary screen (AID 1107); details: INHBA, higher = more signal;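 also: mouse activin A protein probed at 4.33 µg/mL on printed slides; score merges bound-protein fluorescence near 667 nm with spot signal-to-noise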

Epidermal growth factor receptor (Homo sapiens), sequence (P00533 whole entry, looked up): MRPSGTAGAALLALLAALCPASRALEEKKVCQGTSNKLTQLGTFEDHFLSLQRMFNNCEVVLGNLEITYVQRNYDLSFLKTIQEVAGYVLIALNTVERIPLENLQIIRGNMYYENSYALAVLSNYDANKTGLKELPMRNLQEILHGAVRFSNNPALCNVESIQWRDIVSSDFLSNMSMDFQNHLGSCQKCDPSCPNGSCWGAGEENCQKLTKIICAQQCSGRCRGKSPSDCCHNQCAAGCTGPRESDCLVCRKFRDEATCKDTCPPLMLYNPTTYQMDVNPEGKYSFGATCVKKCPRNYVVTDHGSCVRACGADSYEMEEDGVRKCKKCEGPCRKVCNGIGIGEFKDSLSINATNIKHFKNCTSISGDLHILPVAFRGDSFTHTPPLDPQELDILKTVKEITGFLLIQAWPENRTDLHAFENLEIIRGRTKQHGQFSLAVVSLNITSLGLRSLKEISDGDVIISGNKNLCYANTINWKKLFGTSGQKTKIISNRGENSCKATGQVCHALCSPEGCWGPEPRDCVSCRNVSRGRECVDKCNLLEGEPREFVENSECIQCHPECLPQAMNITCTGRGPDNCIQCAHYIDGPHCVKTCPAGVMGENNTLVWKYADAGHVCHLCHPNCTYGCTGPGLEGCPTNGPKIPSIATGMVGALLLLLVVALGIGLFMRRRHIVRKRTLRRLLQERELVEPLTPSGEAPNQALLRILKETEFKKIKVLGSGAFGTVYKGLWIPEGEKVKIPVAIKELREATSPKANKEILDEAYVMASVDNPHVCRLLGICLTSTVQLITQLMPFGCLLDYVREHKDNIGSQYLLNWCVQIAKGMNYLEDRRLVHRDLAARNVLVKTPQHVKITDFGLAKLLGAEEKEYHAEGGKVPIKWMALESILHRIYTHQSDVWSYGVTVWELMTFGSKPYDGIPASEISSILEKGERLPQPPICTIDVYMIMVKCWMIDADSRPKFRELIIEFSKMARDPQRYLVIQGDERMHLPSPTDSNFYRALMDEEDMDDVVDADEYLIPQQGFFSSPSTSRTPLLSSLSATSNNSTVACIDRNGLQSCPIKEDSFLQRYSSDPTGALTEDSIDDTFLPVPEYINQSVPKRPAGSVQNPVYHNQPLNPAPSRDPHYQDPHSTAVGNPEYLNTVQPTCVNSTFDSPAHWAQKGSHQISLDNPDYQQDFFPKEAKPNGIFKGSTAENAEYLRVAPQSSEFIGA
Dickkopf-related protein 1 (Homo sapiens), sequence (O94907 whole entry, looked up): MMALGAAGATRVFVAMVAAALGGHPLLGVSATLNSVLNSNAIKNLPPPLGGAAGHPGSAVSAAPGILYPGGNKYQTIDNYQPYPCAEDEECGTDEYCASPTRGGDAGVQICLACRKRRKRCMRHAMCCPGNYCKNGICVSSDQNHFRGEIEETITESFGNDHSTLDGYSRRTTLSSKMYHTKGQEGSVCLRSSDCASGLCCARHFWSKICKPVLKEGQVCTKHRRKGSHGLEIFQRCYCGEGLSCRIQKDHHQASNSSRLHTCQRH
Fibroblast growth factor 10 (Homo sapiens), sequence (O15520 whole entry, looked up): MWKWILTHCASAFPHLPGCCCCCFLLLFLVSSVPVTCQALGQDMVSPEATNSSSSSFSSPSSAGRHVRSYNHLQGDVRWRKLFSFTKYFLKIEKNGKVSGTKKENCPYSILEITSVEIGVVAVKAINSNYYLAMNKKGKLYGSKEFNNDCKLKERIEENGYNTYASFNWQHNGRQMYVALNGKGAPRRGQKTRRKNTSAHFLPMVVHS
Follistatin-related protein 3 (Homo sapiens), sequence (O95633 whole entry, looked up): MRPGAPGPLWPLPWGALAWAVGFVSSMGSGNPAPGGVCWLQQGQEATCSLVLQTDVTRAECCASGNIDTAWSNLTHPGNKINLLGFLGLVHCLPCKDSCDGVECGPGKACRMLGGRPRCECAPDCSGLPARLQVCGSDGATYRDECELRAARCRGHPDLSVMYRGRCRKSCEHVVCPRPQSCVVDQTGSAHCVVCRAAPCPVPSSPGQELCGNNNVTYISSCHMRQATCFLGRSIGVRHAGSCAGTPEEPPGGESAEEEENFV

Row | SMILES | composite z-score [1] | composite z-score [2] | composite z-score [3] | z-score [4] | composite z-score [5] | composite z-score [6] | composite z-score [7] | composite z-score [8] | composite z-score [9] | composite z-score [10]
1 | C=CCNC(=O)[C@H]1[C@@H]2C(=O)O[C@@H](c3ccccc3)[C@@H](c3ccccc3)N2[C@@H](c2ccc(O)cc2)[C@]12C(=O)Nc1ccccc12 | 0.524 | 0.46 | 0.501 | -0.592 (inactive) | 0.28 | -0.471 | -0.705 | -0.693 | -0.101 | 0.169
2 | [N-]=[N+]=Nc1ccccc1C[C@@]1(C(=O)NCC(O)CO)N=C(c2ccc(OCCCO)cc2)O[C@@H]1c1ccccc1N=[N+]=[N-] (stereo not given in full) | 1.05 | 0.106 | 1.09 | 8.25 (active) | 0.233 | 0.446 | -0.283 | 0.855 | -0.67 | 1.33
3 | COCCOC(=O)N1C(=O)[C@@]2(c3cc(C#CCC(C(=O)OC)C(=O)OC)ccc31)[C@H](c1ccc(O)cc1)N1[C@H](c3ccccc3)[C@H](c3ccccc3)OC(=O)[C@H]1[C@@H]2C(=O)N1CCc2cc(OC)c(OC)cc2C1 | 1.21 | -0.149 | 0.131 | 0.0333 (inactive) | 1.09 | 1.08 | 0.294 | 0.728 | 0.384 | 0.0348
4 | O=C1c2ccccc2[C@@]2(Cc3ccccc3N(CC(F)(F)F)C2=O)[C@H](c2ccc(CO)cc2)N1Cc1ccccc1 | -0.33 | -0.449 | -0.419 | -0.719 (inactive) | -0.0636 | 0.387 | -0.171 | 0.766 | 0.309 | 1.32
5 | C=C(CCCC)C(=O)CC[C@@H](OC(C)=O)c1ccc(OCCO)cc1 | 0.476 | -0.276 | -0.169 | 3.03 (inactive) | 1.48 | -0.198 | -0.678 | 0.824 | 0.268 | 0.204
6 | CCOC(=O)C[C@H]1[C@H](OC(=O)c2cc3ccccc3oc2=O)[C@@H](NC(=O)Cc2ccc(OC)cc2)c2cc(OCCCO)ccc2N1C(=O)Cc1ccc(OC)cc1 | 0.776 | -0.249 | -0.43 | -1.28 (inactive) | 0.703 | 0.382 | 0.455 | 0.789 | 0.328 | 0.156
7 | CCCC1(C(=O)OC)C=C2C(=C(C(C)C)C(=O)C2C)CN1 (stereo not given) | -0.129 | 0.759 | 0.813 | 1.44 (inactive) | -0.474 | -1.63 | -0.648 | -0.911 | -0.724 | 1.17
8 | COC(=O)[C@@]1(Cc2ccc(F)cc2)[C@H]2c3cc(C(=O)N(C)C)n(Cc4ccsc4Br)c3C[C@H]2CN1C(=O)c1ccccc1 | 1.3 | 2.31 | 1.36 | -3.81 (inactive) | 1.16 | 0.0579 | 1.51 | 0.369 | 0.0249 | 0.5
9 | C=CCOC(=O)[C@H]1[C@@H]2C(=O)O[C@@H](c3ccccc3)[C@@H](c3ccccc3)N2[C@@H](c2ccc(OCCOC(=O)[C@H]3C[C@H]4C(=O)NCC(=O)N4[C@H]3c3cccc(OCCO)c3)cc2)[C@]12C(=O)Nc1ccc(I)cc12 | 1.1 | -0.109 | 0.0341 | 0.341 (inactive) | 1.37 | 1.3 | 0.504 | 1.37 | 0.614 | 0.622
10 | O=C1NC(=O)C2C1C=CC(C(O)c1ccc(F)cc1)N2Nc1ccc(Cl)cc1Cl (stereo not given) | -0.315 | 0.96 | 1.12 | 1.65 (inactive) | 0.327 | -0.923 | -0.416 | -0.194 | -0.459 | 0.924
11 | CC(C)N1C(=O)[C@@]2(Cc3ccccc31)c1ccccc1C(=O)N(Cc1ccccc1C(F)(F)F)[C@H]2c1ccc(CO)cc1 | 1.73 | 0.444 | -0.756 | -0.352 (inactive) | 0.178 | 0.366 | 0.0355 | 1.39 | 1.08 | 0.66
12 | CCOC(=O)C[C@H]1[C@H](OC(=O)Cc2ccc3c(c2)OCO3)[C@@H](NC(=O)CC(C)C)c2cc(OCCCO)ccc2N1C(=O)c1ccc2ccccc2n1 | 1.26 | 0.0956 | -0.252 | -0.881 (inactive) | 0.891 | 0.614 | 0.255 | 1.19 | 0.743 | 0.242
13 | C=CCNC(=O)[C@H]1[C@@H]2C(=O)O[C@@H](c3ccccc3)[C@@H](c3ccccc3)N2[C@@H](c2ccc(O)cc2)[C@]12C(=O)N(C(=O)OCCOC)c1ccc(C#Cc3ccc(OC)cc3)cc12 | 1.21 | -0.0387 | 0.478 | -0.294 (inactive) | 0.88 | 1.08 | 0.215 | 0.448 | 0.211 | 0.794
14 | C=CCNC(=O)[C@H]1[C@@H]2C(=O)O[C@@H](c3ccccc3)[C@@H](c3ccccc3)N2[C@@H](c2ccc(O)cc2)[C@]12C(=O)Nc1ccc(C#CCC(C(=O)OC)C(=O)OC)cc12 | -0.147 | 0.199 | 0.599 | -0.0204 (inactive) | 0.727 | 1.04 | -0.195 | 0.339 | 0.415 | 1.08
15 | CC[C@@H]1C=C(C(=O)O)[C@H](c2cccc(Cl)c2)N1S(=O)(=O)c1ccc(C)cc1 | 0.514 | 0.472 | 0.692 | 0.608 (inactive) | 0.0519 | 0.46 | -0.527 | -0.614 | -0.785 | 0.414
16 | CC(C)c1ccc(NN2C(C(O)C3CCCCC3)C=CC3C(=O)N(c4ccccc4)C(=O)C32)cc1 (stereo not given) | 1.4 | 0.929 | 1.11 | 0.194 (inactive) | 0.802 | 1.24 | 0.478 | 1.11 | 0.794 | 0.874

Row | SMILES | composite z-score [1] | composite z-score [2] | composite z-score [3] | z-score [4] | composite z-score [5] | composite z-score [6] | composite z-score [7] | composite z-score [8] | composite z-score [9] | composite z-score [10]
17 | CCOC(=O)C[C@H]1[C@H](OC(=O)c2ccc(-c3ccccc3)cc2)[C@@H](NC(=O)c2ccc(-c3ccccc3)cc2)c2cc(OCCCO)ccc2N1C(=O)c1ccccc1 | 0.518 | 0.685 | 0.365 | 0.594 (inactive) | 0.79 | 0.477 | 0.101 | 0.719 | 0.69 | -0.12
18 | C=CCOC(=O)[C@@H]1[C@H]2C(=O)O[C@H](c3ccccc3)[C@H](c3ccccc3)N2[C@H](c2ccc(OCCOC(=O)[C@@H]3C[C@@H]4C(=O)N[C@@H](CC(C)C)C(=O)N4[C@@H]3c3ccc(O)cc3)cc2)[C@@]12C(=O)Nc1ccc(I)cc12 | 1.03 | -0.228 | -0.355 | -0.771 (inactive) | 1.37 | 1.28 | 0.817 | 1.42 | 1.14 | 0.79
19 | C=C[C@H](OC)[C@@H](O)c1ccc(OC)c(O)c1 | 0.352 | -0.464 | 0.37 | 0.772 (inactive) | -0.928 | -1.3 | -1.14 | -1.91 | -1.29 | -1.28
20 | O=C1C2C=CC(C(O)C(c3ccccc3)c3ccccc3)N(Nc3ccccc3F)C2C(=O)N1c1ccccc1 (stereo not given) | 0.802 | 0.632 | 0.786 | 0.34 (inactive) | 1.38 | 1.32 | 0.292 | 1.39 | 0.0465 | 0.875
21 | COC(=O)[C@@]1(Cc2ccc(F)cc2)[C@H]2c3cc(C(=O)N4CCCC4)n(Cc4ccc(OC(F)(F)F)cc4)c3C[C@H]2CN1C(=O)c1ccccc1 | 0.776 | 0.142 | 0.548 | 1.08 (inactive) | -0.135 | -0.141 | -0.564 | -1.03 | -0.559 | 0.602
22 | CCOC(=O)C=C1C[C@@H](c2cccc([N+](=O)[O-])c2)O[C@@H](c2cccc([N+](=O)[O-])c2)O1 | 0.765 | 1.15 | 0.895 | 0.435 (inactive) | 0.567 | 1.27 | 0.46 | 0.747 | 0.514 | 0.594
23 | C=C[C@@H](CO)NS(=O)(=O)c1ccc(Br)cc1 | -1.62 | -0.267 | -0.0866 | -0.774 (inactive) | -0.398 | -0.986 | -0.288 | -0.459 | -0.0213 | 0.733
24 | CC[C@@H](O[Si](C#C[Si](C(C)C)(C(C)C)C(C)C)(C(C)C)C(C)C)c1cn([C@H](CO)Cc2ccccc2)nn1 | 0.954 | -0.331 | -0.592 | 0.131 (inactive) | 0.675 | 0.566 | 0.236 | 0.675 | 0.39 | -0.092
25 | CC[C@@H](O[Si](C#C[Si](C(C)C)(C(C)C)C(C)C)(C(C)C)C(C)C)c1cn(Cc2cccc(Cl)c2)nn1 | 0.433 | -0.0597 | -0.3 | 0.453 (inactive) | 0.418 | 0.791 | 0.293 | 0.775 | 0.388 | 0.232
26 | COC(=O)[C@@]1(Cc2ccc(F)cc2)[C@H]2c3cc(C(=O)N4CCCC4)n(CCSCCO)c3C[C@H]2CN1C(=O)c1ccccc1 | 1.33 | 1.02 | 1.22 | -2.25 (inactive) | 0.26 | -0.273 | -0.707 | -0.803 | -0.957 | 1.06
27 | COc1ccc(NN2C(C(O)c3ccccc3)C=CC3C(=O)N(C4CCCCC4)C(=O)C32)cc1 (stereo not given) | 1.25 | 0.535 | 0.291 | -1.18 (inactive) | 1.24 | 1.28 | 0.122 | 1.21 | 0.453 | 0.786
28 | C=CC[C@@]1(C(=O)NCCCOC)N=C(c2ccc(OCCCO)cc2)O[C@@H]1c1ccccc1CN=[N+]=[N-] | 1.5 | 0.739 | 0.772 | -0.226 (inactive) | 1.38 | 1.31 | 0.0652 | 1.2 | -0.0117 | 1.14
29 | CCCCCN1CC=CC23O[C@@H]4/C=C\CCCOC(=O)C4[C@H]2C(=O)N(CCO)[C@@H]3C1=O (stereo not given in full) | 1.14 | -0.132 | 0.107 | -1.83 (inactive) | -0.412 | 0.45 | -0.356 | -0.338 | -0.0986 | 1.14
30 | COc1c(C)cc(-c2cc3c(c(CCc4ccccc4)n2)[Si](C(C)C)(C(C)C)O[C@H]3c2ccccc2)cc1C | 0.994 | -0.137 | -0.169 | -1.48 (inactive) | -0.168 | -0.914 | -0.275 | -0.257 | -0.204 | -0.0185
31 | OCCCc1cc[n+](Cc2cc3c(cc2Br)OCO3)cc1 | -0.837 | -0.0013 | 0.706 | 0.341 (inactive) | -0.741 | -1.84 | -1.15 | -0.725 | -0.625 | 0.783
32 | COc1ccc(CCNC(=O)[C@@H]2c3ccccc3C(=O)N(Cc3cc(F)cc(C(F)(F)F)c3)[C@H]2c2ccc(CO)cc2)cc1 | 0.181 | 1.89 | 0.877 | -0.267 (inactive) | 0.12 | 0.765 | 0.321 | 1.1 | 0.157 | 1.08

Source: PubChem BioAssay
